According to PubChem BioAssay AID620 (Sanford-Burnham Center for Chemical Genomics, 2007):
Out of some 87,000 compounds screened, about 360 (0.41%) were called active. Only a selection was taken, and actives are over-represented in it overall. A number with no mark means an inactive call. No stated cut-off is given here; in the data, active means cytotoxicity above about 50%; inactive means the rest.

Assay: HT1080 cell viability loss – fluorescence readout (AID 620);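 further: cells exposed to compound overnight then 4 h with Alamar Blue; 0% = vehicle DMSO and 100% = killing control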
Conditions: at 10 µM, hits give high values

Structure (SMILES)	cytotoxicity
CC(=O)Oc1ccc2cc(-c3nc4ccccc4n3C)c(=O)oc2c1	-4.4%
COC(=O)[C@H](CCSC)NC(=O)Nc1ccc(OC)c(Cl)c1	-10.8%
OCCN1CCN(CCCN2c3ccccc3Sc3ccc(C(F)(F)F)cc32)CC1	91.7% (active)
COc1ccc(-c2nnc3n2N=C(c2ccccc2)CS3)cc1OC	-10.6%
Cn1c(=O)[nH]c2sc3c(c2c1=O)CC(C)(C)OC3	27.1%
O=C(c1ccccc1-c1ccccc1)N1CCCC1	7.3%
CC(C)Oc1ccccc1C1CC(=O)Nc2cc3c(cc21)OCCO3 (configuration not stated)	70.5% (active)
COc1cccc(-c2cc(C(=O)Nn3cnnc3)c3ccccc3n2)c1	11.6%
O=C(N1CCN(c2ccccn2)CC1)N1c2ccccc2Sc2ccccc21	59.7% (active)
CCOC(=O)Nc1cccc(Nc2ccccc2)c1	-3.2%
COC(=O)c1ccccc1NC(=O)CN(c1cc(OC)ccc1OC)S(C)(=O)=O	-6.6%
Cc1noc(/C=C/c2ccco2)c1S(=O)(=O)N1CCC(C(=O)N(C)Cc2ccccc2)CC1	-4.4%
Nc1cccc2cnccc12	20.7%
C=CCOc1ccc2nc(NC(=O)OC)[nH]c2c1	62.3% (active)
Cc1cc(C(=O)OCC(=O)NCc2ccco2)c(C)n1-c1ccc(F)cc1	63.7% (active)
CCCC(=O)c1c(NC(C)C)cc(C)oc1=O	-2.5%
C=CCn1c(SCc2c(C)noc2C)nc2cc(C(=O)O)ccc2c1=O	25.6%
COC(=O)c1ccc(NC(=O)COc2ccc(S(=O)(=O)N3CCCCC3)cc2)cc1	-6.1%
O=C(CNc1cccc2ccccc12)N/N=C/C(Br)=C/c1ccccc1	1.9%

Structure (SMILES)	cytotoxicity
Cc1ccc(-c2csc3ncnc(NCCN4CCOCC4)c23)cc1	-10.9%
O=C(O)Cc1ccc(C(=O)c2cccs2)s1	6.9%
CCOC(=O)CSC1=C(C#N)C(c2ccc(C)s2)CC(=O)N1 (configuration not stated)	58% (active)
CN(CC(=O)NC1CCCCCCC1)S(=O)(=O)c1cccc2cccnc12	-11.8%
COc1cc(CNc2ccccc2SC)cc(OC)c1OC	-30.4%
COc1ccccc1-c1nnc2n1N=C(c1ccc(O)c(O)c1)CS2	48%
CCOC(=O)c1[nH]c(C)c(C(=O)Nc2cc(Cl)ccc2C)c1C	52% (active)
CCN1CCN(c2ncc3c(n2)CC(c2cc(OC)c(OC)c(OC)c2)CC3=O)CC1 (configuration not stated)	51.1% (active)
Cc1[nH]nc(SCC(=O)N2CCC(C)CC2)c1[N+](=O)[O-]	0.7%
Cc1onc(-c2ccccc2)c1C(=O)Nc1cc(C(F)(F)F)ccc1N1CCOCC1	59.2% (active)
O=C(NCC(c1cccnc1)N1CCN(c2ccccc2)CC1)OCc1ccccc1 (configuration not stated)	3.4%
O=C(C(NS(=O)(=O)c1cccs1)c1ccccc1)N1CCN(c2ccccc2F)CC1 (configuration not stated)	1.9%
O=C1NCCCC1C(=O)N1CCN(C(=O)c2ccco2)CC1 (configuration not stated)	1.1%
CN1/C(=C\C(=O)c2ccco2)C(C)(C)c2ccccc21	9%
CC(C)Cn1c(N)c(S(=O)(=O)c2cccs2)c2nc3ccccc3nc21	30.5%
C=CCn1c(NC)cc(=O)n(C)c1=O	9.8%
CN(C)c1ccc(C(=O)c2ccc(O)cc2O)cc1	3.6%
CCOc1ccc2nc(SCC(=O)NC(=O)NCc3ccco3)[nH]c2c1	-12.9%
COc1ccc(-c2cc(C(=O)N3CCN(c4ccccn4)CC3)c3ccccc3n2)cc1	3.7%

Structure (SMILES)	cytotoxicity
CCSC1=C(C#N)C(c2ccc(C)s2)CC(=O)N1 (configuration not stated)	0.8%
CCOc1ccccc1-n1c(SCC(N)=O)nnc1-c1cccnc1	7.9%
CC(=O)Oc1ccc(C)cc1-n1nc2ccccc2n1	-18.3%
O=C(Nc1ccc(N2CCOCC2)c(Cl)c1)c1cc2ccccc2o1	89.6% (active)
Cn1c(N)c(C(=O)COC(=O)c2cc(C(F)(F)F)nc3ccccc23)c(=O)n(Cc2ccccc2)c1=O	5.9%
CC1CCCCN1CCn1c(=S)[nH]c2ncccc2c1=O (configuration not stated)	33.2%
CCOC(=O)C1=C(N)n2c(s/c(=C\c3ccco3)c2=O)=C(C(=O)OCC)C1c1ccco1 (configuration not stated)	36.1%
COc1cccc(C2CC(=O)Nc3cc4c(cc32)OCCO4)c1OC(C)C (configuration not stated)	0.6%
CCOC(=O)c1ccc(NC(=O)CN2CCc3ccccc3C2)cc1	-3.7%
CN1CC[n+]2c(CN3C(=O)c4ccccc4C3=O)csc21	15.5%
O=C(N/N=C/C(Br)=C\c1ccccc1)c1n[nH]c2c1CCC2	66.5% (active)
CCc1cccc(CC)c1NC(=O)CSc1nnc(C(C)C)n1CC	0.9%
COc1cccc(C2=NOC(C(=O)NCc3ccc(F)cc3)C2)c1 (configuration not stated)	-1.1%
COc1ccc(NC(=O)CC(=O)Nc2ccc(OC)cc2OC)c(OC)c1	-3.5%
CC(C)(C)c1ccc(Oc2cccc(C3CC(=O)C(C4NCCc5ccccc54)C(=O)C3n3cncn3)c2)cc1 (configuration not stated)	-1.9%
O=[N+]([O-])/C(C(Cl)=C(Cl)Cl)=C(\Nc1ccc(F)cc1)n1cncn1	10.6%
O=c1[nH]c2ccccc2nc1N1CCOCC1	-5%
CCOC(=O)c1c(C)[nH]c(C(=O)OCC(=O)N2CCc3ccccc32)c1C	-4.1%
COc1ccc(C2CC(c3c(O)cc(C)oc3=O)=NCCS2)c(OC)c1 (configuration not stated)	51.9% (active)
